Active and inactive are the calls of the source. Unless noted, the rule behind the calls is not given here.

The subject of assay [1] is Wnt5a (protein binding on small-molecule microarray). As to the kind of experiment: Wnt5a binders on small-molecule microarray, primary screen, biophysical, 635/667 nm fluorescence (AID 1142).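 Note: fluorescence read at 667 nm with signal to noise per printed feature.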 The conditions noted are these: 635 nm fluorescence, higher = more signal.
A short description of assay [2]: cell viability in Huh7 cells, primary screen, cytotoxicity control for HCV replication inhibitor project, CellTiter-Glo luminescence, basal, 48 h (AID 1143).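 Note: Huh7 hepatoma cells carrying a hepatitis C replication reporter with no stimulus; test concentration not given here.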 The settings on record: Huh7 HCV replicon, higher = more signal, called active from +8 up or from −8 down. (In general: In ATP-based viability assays light output follows the ATP content of the culture.)
Assay [3] can be described thus: P. aeruginosa biofilm formation inhibitors, primary screen, PAO1 strain, BacTiter-Glo luminescence, LB-PBS (AID 1144). The settings on record: 12 h, higher = more signal.
A short description of assay [4]: CREB reporter modulators without forskolin, primary screen, cell-based, PC12, CRE-LacZ reporter, unstimulated (AID 1145). The settings on record: no forskolin, luminescence, 4.5 h, higher = more signal, called active from +8 up or from −8 down.
Assay [5] in a line: CREB reporter modulators under forskolin, primary screen, cell-based, PC12, CRE-LacZ reporter, forskolin-stimulated (AID 1146).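 Note: PC12 cells with 6xCRE LacZ reporter stimulated by forskolin 10 µM; beta-galactosidase reporter signal reflecting CREB driven transcription.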 The settings on record: luminescence, 4.5 h, higher = more signal, called active from +8 up or from −8 down.
For assay [6], the target named is Streptavidin (Streptomyces avidinii) (UniProt P22629). As to the kind of experiment: streptavidin binders on small-molecule microarray, primary screen, artefact control for SMM compound annotation, biophysical, 635/667 nm fluorescence (AID 1147).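 Note: signal reflects streptavidin binding to arrayed compounds as a control protein.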 The settings on record: streptavidin binding, higher = more signal.
Assay [7] is described as follows: small-molecule binders of probe aInhba, primary screen, biochemical, small-molecule microarray, 635/667 nm fluorescence (AID 1148).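 Note: score merges 667nm spot fluorescence with signal-to-noise for antibody binding to printed compounds.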 The settings on record: higher = more signal.
Assay [8] has as its target Torsin-1A (Homo sapiens) (UniProt O14656). As to the kind of experiment: torsin A binders from cell lysate, primary screen, small-molecule microarray, wild-type, 635/667 nm (AID 1149). The settings on record: COS7 hTOR1A-WT lysate, 635 nm fluorescence, higher = more signal.
The target is the same in assay [9]. As to the kind of experiment: small-molecule binders of mutant TOR1A in lysate, primary screen, cell lysate, small-molecule microarray, COS7 lysate, 635/667 nm fluorescence (AID 1150).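 Note: score pools 667 nm emission and signal to noise measuring lysate protein binding.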 The settings on record: COS7 hTOR1A mutant lysate, 635 nm fluorescence, higher = more signal.
Assay [10] deals with Sonic hedgehog protein (Shh). As to the kind of experiment: small-molecule binders of Shh protein, primary screen, biochemical, small-molecule microarray, 635/667 nm fluorescence (AID 1151).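 Note: Shh protein binding to compounds spotted on small-molecule microarray slides; score combines spot fluorescence intensity with signal-to-noise across triplicate slides.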 The conditions noted are these: small-molecule microarray binding, 635 nm fluorescence; higher = more signal.
Assay [11] can be described thus: E. coli DRC41 culture turbidity changes, primary screen, E. coli filamentation inducer project, strain DRC41, OD650, 48 h (AID 1152).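 Note: E. coli MC1000 strain DRC41 lacking acrAB efflux pump and sulA.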 The conditions noted are these: E. coli DRC41 (acrAB sulA), higher = more signal, called active from +8 up or from −8 down.
Assay [12] can be described thus: small-molecule binders of probe aLefty1, primary screen, biochemical, small-molecule microarray, 635/667 nm fluorescence (AID 1153).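 Note: score merges spot fluorescence with signal-to-noise ratio from the scanned slide images.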 The conditions noted are these: higher = more signal.
The nature of assay [13]: PSAC antagonists in infected red cells, primary screen, cell-based, P. falciparum Indochina, OD700, 1 h (AID 1154). The conditions noted are these: P. falciparum Indochina infected RBC osmotic lysis, higher = more signal, called active from +8 up or from −8 down.
A short description of assay [14]: PSAC antagonists in infected red cells, primary screen, cell-based, P. falciparum Indochina, OD700, 2 h (AID 1155).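 Note: lysis reports solute entry through the parasite surface anion channel PSAC; channel blockers reduce lysis of infected cells.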 The conditions noted are these: P. falciparum Indochina infected erythrocytes, osmotic lysis OD700; higher = more signal, called active from +8 up or from −8 down.
A short description of assay [15]: osmotic lysis modulators in infected erythrocytes, primary screen, PSAC antagonist project, cell-based, P. falciparum Indochina, OD700, 3 h (AID 1156). The settings on record: higher = more signal, called active from +8 up or from −8 down.
Assay [16] in a line: PSAC antagonists in infected red cells, primary screen, cell-based, P. falciparum Indochina, OD700, 18 h (AID 1157). The conditions noted are these: P. falciparum Indochina infected erythrocytes, osmotic lysis OD700, 18 h; higher = more signal, called active from +8 up or from −8 down.
Assay [17] is described as follows: modulators of S6 phosphorylation in cells, primary screen, cell-based, A549, cytoblot, luminescence, serum-stimulated (AID 1158).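 Note: serum-stimulated A549 lung adenocarcinoma cells; signal is phosphorylated S6 detected by cytoblot immunostaining with HRP secondary.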 The conditions noted are these: A549 phospho-S6 cytoblot, 5 h, higher = more signal.
For assay [18], the target named is NADPH oxidase 2 (Homo sapiens) (UniProt P04839). As to the kind of experiment: NOX2-dependent H2O2 signal modulators, primary screen, NOX inhibitor project, cell-based, HEK293-NOX2, PMA-stimulated, Amplex Red fluorescence (AID 1159). Note: test concentration not given here. The conditions noted are these: 45 min, higher = more signal, called active from +8 up or from −8 down.
For assay [19], the target named is NADPH oxidase 4 (Homo sapiens) (UniProt Q9NPH5). As to the kind of experiment: NOX4-dependent H2O2 signal modulators, primary screen, NOX inhibitor project, cell-based, HEK293-NOX4, tetracycline-induced, Amplex Red fluorescence (AID 1160). The settings on record: 45 min, higher = more signal, called active from +8 up or from −8 down.
In assay [20] the target is NADPH oxidase 5 (Homo sapiens) (UniProt Q96PH1). As to the kind of experiment: NOX5-dependent H2O2 signal modulators, primary screen, NOX inhibitor project, cell-based, HEK293-NOX5, Amplex Red fluorescence (AID 1161). The settings on record: HEK293-NOX5, ionomycin, 45 min, higher = more signal.
Sequence of NADPH oxidase 5 (Homo sapiens) (Q96PH1 whole entry, looked up): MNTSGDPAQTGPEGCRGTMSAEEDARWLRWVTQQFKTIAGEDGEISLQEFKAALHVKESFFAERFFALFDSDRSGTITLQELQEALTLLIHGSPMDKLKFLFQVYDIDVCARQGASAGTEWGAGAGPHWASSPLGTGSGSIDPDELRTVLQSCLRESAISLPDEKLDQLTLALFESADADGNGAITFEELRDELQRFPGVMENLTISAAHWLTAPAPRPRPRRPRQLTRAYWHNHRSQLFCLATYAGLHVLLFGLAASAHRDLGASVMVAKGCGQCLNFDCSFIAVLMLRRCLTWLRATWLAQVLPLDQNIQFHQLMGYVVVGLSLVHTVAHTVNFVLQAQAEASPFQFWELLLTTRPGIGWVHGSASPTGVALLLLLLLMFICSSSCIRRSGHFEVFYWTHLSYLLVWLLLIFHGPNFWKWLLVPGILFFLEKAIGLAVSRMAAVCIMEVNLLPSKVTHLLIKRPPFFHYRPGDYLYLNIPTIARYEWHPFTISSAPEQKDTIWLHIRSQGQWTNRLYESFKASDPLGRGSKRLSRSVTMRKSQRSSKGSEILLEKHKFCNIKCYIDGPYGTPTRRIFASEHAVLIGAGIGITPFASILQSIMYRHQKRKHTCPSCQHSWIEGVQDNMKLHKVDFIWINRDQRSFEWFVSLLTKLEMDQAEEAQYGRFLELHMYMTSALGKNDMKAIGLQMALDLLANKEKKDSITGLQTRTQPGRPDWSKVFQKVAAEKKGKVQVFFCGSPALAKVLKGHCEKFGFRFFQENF

Sequence of Streptavidin (Streptomyces avidinii) (P22629 whole entry, looked up): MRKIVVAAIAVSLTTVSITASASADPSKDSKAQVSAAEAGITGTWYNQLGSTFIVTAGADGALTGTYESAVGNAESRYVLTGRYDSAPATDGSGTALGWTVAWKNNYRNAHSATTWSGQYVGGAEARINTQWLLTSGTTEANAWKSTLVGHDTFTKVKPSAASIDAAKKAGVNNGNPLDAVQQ
Sequence of Torsin-1A (Homo sapiens) (O14656 whole entry, looked up): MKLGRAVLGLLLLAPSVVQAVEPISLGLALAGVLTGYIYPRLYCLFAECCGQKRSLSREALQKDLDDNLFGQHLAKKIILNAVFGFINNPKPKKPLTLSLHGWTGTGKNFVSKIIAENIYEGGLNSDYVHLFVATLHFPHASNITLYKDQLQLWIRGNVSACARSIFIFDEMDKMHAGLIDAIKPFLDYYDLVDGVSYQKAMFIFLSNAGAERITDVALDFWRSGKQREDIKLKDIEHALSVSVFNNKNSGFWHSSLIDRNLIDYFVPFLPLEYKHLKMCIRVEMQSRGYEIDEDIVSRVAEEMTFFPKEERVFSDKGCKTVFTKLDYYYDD
Sequence of NADPH oxidase 4 (Homo sapiens) (Q9NPH5 whole entry, looked up): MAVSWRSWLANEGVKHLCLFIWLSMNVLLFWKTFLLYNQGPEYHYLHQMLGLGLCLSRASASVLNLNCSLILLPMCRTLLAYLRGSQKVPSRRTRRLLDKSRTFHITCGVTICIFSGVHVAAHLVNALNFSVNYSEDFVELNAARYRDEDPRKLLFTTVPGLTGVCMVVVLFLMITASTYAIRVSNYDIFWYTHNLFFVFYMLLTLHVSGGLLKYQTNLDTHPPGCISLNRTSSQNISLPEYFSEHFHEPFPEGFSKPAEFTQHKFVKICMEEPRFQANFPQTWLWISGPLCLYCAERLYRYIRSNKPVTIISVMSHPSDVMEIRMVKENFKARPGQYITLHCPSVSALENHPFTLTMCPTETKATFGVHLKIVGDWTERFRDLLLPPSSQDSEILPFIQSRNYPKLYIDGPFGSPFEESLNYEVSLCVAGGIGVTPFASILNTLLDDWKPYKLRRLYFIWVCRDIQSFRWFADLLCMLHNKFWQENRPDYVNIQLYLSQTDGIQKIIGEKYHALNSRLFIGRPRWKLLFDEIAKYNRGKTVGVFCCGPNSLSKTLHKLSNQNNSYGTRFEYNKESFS
Sequence of NADPH oxidase 2 (Homo sapiens) (P04839 whole entry, looked up): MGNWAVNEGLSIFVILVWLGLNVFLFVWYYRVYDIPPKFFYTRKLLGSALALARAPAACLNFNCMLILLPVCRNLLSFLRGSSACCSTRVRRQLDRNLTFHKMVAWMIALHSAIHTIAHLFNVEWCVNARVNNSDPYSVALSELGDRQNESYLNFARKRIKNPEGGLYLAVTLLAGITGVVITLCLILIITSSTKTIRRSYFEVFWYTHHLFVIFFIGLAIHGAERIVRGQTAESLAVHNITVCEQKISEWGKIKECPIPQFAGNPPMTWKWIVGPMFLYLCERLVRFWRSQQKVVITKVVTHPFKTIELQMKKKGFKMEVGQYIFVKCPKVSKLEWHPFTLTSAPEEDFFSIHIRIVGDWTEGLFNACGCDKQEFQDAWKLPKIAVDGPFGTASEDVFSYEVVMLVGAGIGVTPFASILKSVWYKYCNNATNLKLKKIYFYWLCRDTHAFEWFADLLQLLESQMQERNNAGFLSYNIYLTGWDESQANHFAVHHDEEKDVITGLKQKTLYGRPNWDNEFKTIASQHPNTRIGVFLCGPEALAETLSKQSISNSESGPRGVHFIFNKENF

Regarding `COc1cc2c(cc1O)C(c1cccs1)N(Cc1cc3c(cc1Br)OCO3)CC2` (stereo not given), the composite z-score in assay [1] is 0.594; in [6], 2.07; in [7], 0.0268; with Torsin-1A (Homo sapiens) [8], 0.835; with Torsin-1A (Homo sapiens) [9], 1.16; in [10] it was 0.305. Besides, the composite z-score in assay [12] is -0.566. Besides, the z-score in assay [2] was -4.04 (inactive); in assay [3], 0.582 (inactive); in assay [4], 0.0924 (inactive); in assay [5], 0.726 (inactive); in assay [11], -1.8 (inactive); in [13] it was 10.2 (active). The z-score in assay [14] is 2.26 (inactive); in [15], -1.06 (inactive); in assay [16], 1.41 (inactive); in assay [17], 0.0127; in assay [18] it was -4.19 (inactive); in assay [19], -2.38 (inactive). This compound gave a z-score in assay [20] of -2.26.

For the compound `CC(C)=C1C(=O)C(c2ccccc2)=C2CN3C(=O)N(CCc4ccccc4)C(=O)[C@]3(Cc3ccc(C(F)(F)F)cc3)[C@H]21`, the composite z-score in assay [1] was -0.199; in assay [6] it was 0.37; in [7], 0.23; with Torsin-1A (Homo sapiens) [8] it was -0.0473; in the assay with Torsin-1A (Homo sapiens) [9], -0.336; in [10], -1.18. The compound further yielded a composite z-score in [12] of 0.522. In addition, the z-score was -0.28 (inactive) in [2]; 0.408 (inactive) in assay [3]; 0.966 (inactive) in assay [4]; 0.96 (inactive) in assay [5]; -2.19 (inactive) in assay [11]; 22.3 (active) in assay [13]. Also, the z-score in [14] was 5.86 (inactive); in assay [15], 0.511 (inactive); in assay [16], 1.21 (inactive); in assay [17], -0.558; in assay [18], -0.12 (inactive); in assay [19] it was -1.21 (inactive). Moreover, the z-score in assay [20] was -0.226.

Take `COc1ccc([Si](C)(C)[C@H]2[C@H](CC(=O)N(CCO)Cc3ccccc3)O[C@@]3(C(=O)N(C)c4c(Br)cc(C)cc43)[C@@H]2C)cc1`: the composite z-score was 0.306 in assay [1]; 0.527 in assay [6]; -0.128 in assay [7]; 2.12 with Torsin-1A (Homo sapiens) [8]; 1.98 in the assay with Torsin-1A (Homo sapiens) [9]; 1.72 in [10]. For the same compound, the composite z-score in assay [12] turned out to be 0.0774. For the same compound, the z-score is -5.69 (inactive) in assay [2]; -1.43 (inactive) in assay [3]; 9.7 (active) in assay [4]; -2.49 (inactive) in assay [5]; -0.0939 (inactive) in [11]; 18.4 (active) in [13]. The z-score in assay [14] is 3.21 (inactive); in assay [15], 0.0319 (inactive); in assay [16], 1.11 (inactive); in assay [17], 1.83; in assay [18], -2.5 (inactive); in assay [19] it was -0.577 (inactive). Moreover, the z-score in assay [20] is -0.876.

Turning to `O=C1O[C@H](c2ccccc2)[C@H](c2ccccc2)N2[C@H]1[C@@H](C(=O)O)[C@]1(C(=O)Nc3ccc(C#CCCO)cc31)[C@H]2c1ccccc1OCCO`, the composite z-score in assay [1] is 0.248; in assay [6] it was -0.18; in assay [7], -0.0986; with Torsin-1A (Homo sapiens) [8], -0.658; with Torsin-1A (Homo sapiens) [9], -0.199; in assay [10], 0.824. The compound further showed a composite z-score in assay [12] of 0.0026. In addition, the z-score in assay [2] is -0.873 (inactive); in [3] it was -0.352 (inactive); in assay [4], -0.195 (inactive); in assay [5] it was 1.04 (inactive); in [11] it was -0.443 (inactive); in assay [13], 0.396 (inactive). The z-score in assay [14] was -0.353 (inactive); in assay [15], -1.27 (inactive); in [16], 0.173 (inactive); in assay [17] it was -0.0545; in assay [18], 1.93 (inactive); in assay [19], 0.226 (inactive). In [20], this compound had a z-score of 0.636.

Values taken from PubChem BioAssay.
